The inhibition is the relative decrease from the control value, in per cent.

Assay [1] is described as follows: antimalarial activity against Dd2 strain (AID 2302;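 active means growth inhibition above 50% at the single 2 µM test dose, taken to imply half-maximal potency below 2 µM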;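 further: 0% = DMSO untreated growth and 100% = chloroquine plus artemisinin killed control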). As to conditions: P. falciparum Dd2 in RBCs, LDH growth readout, 72 h; at 2 µM; hits give high values.
A short description of assay [2]: human hepatoma cell viability loss – ATP luminescence, cytotoxicity control for P. falciparum antimalarial project, primary screen (AID 2303;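 active means inhibition above 50%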;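 further: 0% = DMSO wells and 100% = digitonin-killed cells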). Conditions: HepG2 viability, 24-48 h, at 10 µM, hits give high values.
The target of assay [3] is L-lactate dehydrogenase (Plasmodium falciparum (isolate CDC / Honduras)) (UniProt Q27743). The assay is described as follows: PfLDH activity inhibition – cell lysate, 3D7 strain, counter-screen for P. falciparum growth inhibition project (AID 2304).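 Further: 0% = vehicle and 100% = reference inhibitor.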 Conditions: P. falciparum 3D7 crude extract, LDH APAD/NBT absorbance; at 2 µM; hits give high values. (In general: The purpose of a counterscreen is to sort out artefacts and off-target activity.)

Assay [4] is described as follows: inhibition of 3D7 malaria parasite growth – strain 3D7 (AID 2306).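 Further: 0% = DMSO wells and 100% = chloroquine plus artemisinin control wells.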 As to conditions: P. falciparum 3D7 erythrocytic growth, LDH absorbance, 72 h; at 2 µM; hits give high values.
Assay [5] concerns the target Calcium-dependent protein kinase 1 (Plasmodium falciparum (isolate 3D7)) (UniProt P62344). Nature of the assay: PfCDPK1 kinase inhibitors, biochemical, TCAMS library (AID 1159585; cut-off not given, nearly all actives have IC50 up to about 0.98 µM;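 further: inhibitors leave more ATP so luminescence rises with inhibition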). As to conditions: recombinant PfCDPK1, Kinase-Glo ATP depletion luminescence. On the technique in general: Kinase-Glo measures the ATP left after a reaction by luminescence.
The target in assay [6] is Plasmodium falciparum protein kinase 6 (PK6, PF3D7_1337100) (UniProt Q8IDW1). The assay is described as follows: PfPK6 kinase inhibitors, biochemical, TCAMS library (AID 1159586). Conditions: recombinant PfPK6, Kinase-Glo ATP depletion luminescence.
Assay [7] addresses Protein kinase 7 (PK7), Plasmodium falciparum 3D7 (PF3D7_0213400) (UniProt Q7YTF7). Nature of the assay: inhibition of Plasmodium PK7 catalytic activity – biochemical, TCAMS antimalarial set, Kinase-Glo luminescence (AID 1159587). As to conditions: recombinant PfPK7, Kinase-Glo ATP depletion luminescence.
Assay [8] deals with Calcium-dependent protein kinase 4 (Plasmodium falciparum (isolate 3D7)) (UniProt Q8IBS5). Nature of the assay: PfCDPK4 kinase inhibitors, biochemical, TCAMS library (AID 1159588; cut-off not given, nearly all actives have IC50 up to about 0.91 µM). Conditions: recombinant PfCDPK4, Kinase-Glo ATP depletion luminescence.

The structures appear in SMILES notation. Values without a mark were called inactive. For part of these data: Results with a measured potency or affinity are listed apart. Activity calls are given as the source filed them. Unless noted, how the calls were made is not given here.

Chain of Protein kinase 7 (PK7), Plasmodium falciparum 3D7 (PF3D7_0213400) (Q7YTF7 1-343): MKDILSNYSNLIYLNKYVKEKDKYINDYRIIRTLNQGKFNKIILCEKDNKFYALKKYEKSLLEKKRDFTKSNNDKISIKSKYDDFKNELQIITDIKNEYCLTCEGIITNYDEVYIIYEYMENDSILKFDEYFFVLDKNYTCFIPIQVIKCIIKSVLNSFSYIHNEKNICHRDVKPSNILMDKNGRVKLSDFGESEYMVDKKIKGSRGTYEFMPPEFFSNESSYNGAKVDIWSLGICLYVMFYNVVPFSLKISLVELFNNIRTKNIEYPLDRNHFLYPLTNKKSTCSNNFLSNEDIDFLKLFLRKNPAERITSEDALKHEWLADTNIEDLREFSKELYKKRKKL
Chain of Calcium-dependent protein kinase 1 (Plasmodium falciparum (isolate 3D7)) (P62344 whole entry, looked up): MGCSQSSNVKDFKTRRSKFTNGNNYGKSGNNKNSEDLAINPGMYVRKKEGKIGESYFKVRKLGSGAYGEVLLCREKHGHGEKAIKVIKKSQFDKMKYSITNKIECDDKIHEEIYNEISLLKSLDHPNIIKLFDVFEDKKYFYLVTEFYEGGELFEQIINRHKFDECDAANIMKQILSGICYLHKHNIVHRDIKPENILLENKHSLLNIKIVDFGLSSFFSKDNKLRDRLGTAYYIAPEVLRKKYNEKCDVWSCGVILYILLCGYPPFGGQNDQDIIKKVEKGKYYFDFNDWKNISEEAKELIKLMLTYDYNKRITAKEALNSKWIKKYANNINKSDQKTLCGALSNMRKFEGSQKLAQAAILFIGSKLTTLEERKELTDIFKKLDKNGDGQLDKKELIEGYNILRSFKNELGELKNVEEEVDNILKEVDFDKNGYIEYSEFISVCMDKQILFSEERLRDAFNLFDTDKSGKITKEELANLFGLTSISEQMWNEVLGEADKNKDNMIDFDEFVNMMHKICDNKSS
Chain of Plasmodium falciparum protein kinase 6 (PK6, PF3D7_1337100) (Q8IDW1 1-305): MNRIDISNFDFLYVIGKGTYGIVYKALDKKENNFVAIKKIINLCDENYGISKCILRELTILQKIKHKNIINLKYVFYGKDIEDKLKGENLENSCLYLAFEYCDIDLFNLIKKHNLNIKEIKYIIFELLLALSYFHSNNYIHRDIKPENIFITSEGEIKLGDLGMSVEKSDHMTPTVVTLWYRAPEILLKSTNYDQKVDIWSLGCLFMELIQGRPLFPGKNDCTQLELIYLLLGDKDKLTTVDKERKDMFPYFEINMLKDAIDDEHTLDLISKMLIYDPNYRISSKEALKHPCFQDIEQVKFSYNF
Chain of Calcium-dependent protein kinase 4 (Plasmodium falciparum (isolate 3D7)) (Q8IBS5 whole entry, looked up): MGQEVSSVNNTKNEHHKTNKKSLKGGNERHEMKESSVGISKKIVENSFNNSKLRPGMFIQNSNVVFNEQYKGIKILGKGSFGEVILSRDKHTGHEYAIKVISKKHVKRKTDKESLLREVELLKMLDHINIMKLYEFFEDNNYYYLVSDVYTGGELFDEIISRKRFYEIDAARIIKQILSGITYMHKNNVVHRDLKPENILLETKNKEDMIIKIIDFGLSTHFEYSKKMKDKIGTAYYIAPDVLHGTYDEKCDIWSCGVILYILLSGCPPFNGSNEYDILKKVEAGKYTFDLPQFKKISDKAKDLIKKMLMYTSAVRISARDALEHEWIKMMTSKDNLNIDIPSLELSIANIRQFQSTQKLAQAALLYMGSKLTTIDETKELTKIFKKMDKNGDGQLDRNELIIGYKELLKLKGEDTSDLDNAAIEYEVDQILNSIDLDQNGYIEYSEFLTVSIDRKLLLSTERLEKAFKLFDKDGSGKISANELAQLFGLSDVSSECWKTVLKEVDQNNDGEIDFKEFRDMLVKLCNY
Chain of L-lactate dehydrogenase (Plasmodium falciparum (isolate CDC / Honduras)) (Q27743 whole entry, looked up): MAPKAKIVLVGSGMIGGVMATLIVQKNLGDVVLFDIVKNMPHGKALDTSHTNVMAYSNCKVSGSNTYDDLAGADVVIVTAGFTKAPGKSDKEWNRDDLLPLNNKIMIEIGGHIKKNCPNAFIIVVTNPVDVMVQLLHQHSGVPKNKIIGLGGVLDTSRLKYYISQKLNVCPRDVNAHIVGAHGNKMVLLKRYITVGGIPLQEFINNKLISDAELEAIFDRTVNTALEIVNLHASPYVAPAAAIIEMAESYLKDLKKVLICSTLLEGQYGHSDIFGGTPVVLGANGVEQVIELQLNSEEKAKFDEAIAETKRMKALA

As for `C=CCN1CCC(N(Cc2cccc(Oc3ccccc3)c2)C(=O)C(c2ccccc2)c2ccccc2)CC1`, the growth inhibition in assay [1] was 79% (active); in assay [4], 87% (active). For the same compound, the inhibition was 7% in assay [2] and -5% in assay [3]. The result in assay [5], in assay [6], in assay [7] and in assay [8] was inactive.

In the case of `Cc1[nH]nc2cc(F)c(-c3cc(OC[C@@H](N)Cc4ccccc4)cnc3-c3ccoc3)cc12`, the results for the growth inhibition in assay [1] and in assay [4] were 15% and 95% (active), respectively. Also, the results for the inhibition in assay [2] and in assay [3] were 22% and 6%, respectively. The outcome in assay [5], in assay [6], in assay [7] and in assay [8] was inactive.

Consider `N#Cc1ccc(NC2(C(=O)N3CCN(c4cccc(Cl)c4)CC3)CC2)c2ccccc12`, for which the results for the growth inhibition in assay [1] and in assay [4] were 66% (active) and 94% (active), respectively. For the same compound, the inhibition in assay [2] was -5%; in assay [3], 0%. In addition, the result in assay [5], in assay [6], in assay [7] and in assay [8] was inactive.

Turning to `O=C(NCCCCCCNCc1ccc(-c2ccccc2)cc1)Nc1ccc(Cl)c(Cl)c1`, the growth inhibition in assay [1] is 2%; in assay [4], 90% (active). Also, the inhibition in assay [2] was 14%; in assay [3] it was -1%. The result in assay [5], in assay [6], in assay [7] and in assay [8] was inactive.

As for `O=C(Nc1cccc(CN2CCCN(Cc3ncc[nH]3)CC2)c1)c1ccc(Cl)c(Cl)c1`, the figures for the growth inhibition in assay [1] and in assay [4] were 16% and 100% (active), respectively. Moreover, the inhibition in assay [2] was 8%; in assay [3], 1%. Also, the outcome in assay [5], in assay [6], in assay [7] and in assay [8] was inactive.

With `O=C(CCCCCCc1ccccc1)Nc1ccc2nc3c(c(NCc4ccccc4)c2c1)CCCC3`, the results for the growth inhibition in assay [1] and in assay [4] were 98% (active) and 101% (active), respectively. Besides, the inhibition in assay [2] is 19%; in assay [3] it was -3%. Further, the outcome in assay [5], in assay [6], in assay [7] and in assay [8] was inactive.

Consider `CC(C)Cn1c(Sc2ccc(C#N)c([N+](=O)[O-])c2)nnc1-c1cccc(Cl)c1`, for which the growth inhibition in assay [1] was 95% (active); in assay [4], 98% (active). The inhibition in assay [2] was 24%; in assay [3], 5%. For the same compound, the outcome in assay [5], in assay [6], in assay [7] and in assay [8] was inactive.

Consider `CCCCCCN1CCC(NCc2cccc(C(F)(F)F)c2)CC1`, for which the results for the growth inhibition in assay [1] and in assay [4] were 82% (active) and 103% (active), respectively. Also, the inhibition in assay [2] is 18%; in assay [3], -6%. Besides, the outcome in assay [5], in assay [6], in assay [7] and in assay [8] was inactive.

As for `COc1cc(-c2nc(-c3ccccc3)c(-c3ccc(C(=O)c4ccc(F)cc4)cc3)[nH]2)cc(OC)c1O`, the growth inhibition in assay [1] was 100% (active); in assay [4], 101% (active). For the same compound, the inhibition in assay [2] is 0%; in assay [3] it was -3%. Further, the result in assay [5], in assay [6], in assay [7] and in assay [8] was inactive.

As to `COc1cccc(Nc2nc(NCCO)c3ccccc3n2)c1`, the growth inhibition in assay [1] was 88% (active); in assay [4], 99% (active). The inhibition was 1% in assay [2] and -6% in assay [3]. Moreover, the outcome in assay [5], in assay [6], in assay [7] and in assay [8] was inactive.

In the case of `O=C(Nc1nc(-c2ccccn2)cc2ccccc12)c1cccc(Cl)c1`, the growth inhibition was 72% (active) in assay [1] and 96% (active) in assay [4]. Besides, the values for the inhibition in assay [2] and in assay [3] were 59% (active) and -3%, respectively. The result in assay [5], in assay [6], in assay [7] and in assay [8] was inactive.

Take `NCc1cccc(-c2cccc(CNC3CCN(Cc4ccccc4)CC3)c2)c1`: the growth inhibition in assay [1] is 45%; in assay [4], 100% (active). Besides, the inhibition in assay [2] is 9%; in assay [3], 2%. In addition, the result in assay [5], in assay [6], in assay [7] and in assay [8] was inactive.

As to `COc1cccc(CCNc2nc(NCc3ccccc3)c3cc(OC)c(OC)cc3n2)c1`, the growth inhibition in assay [1] was 99% (active); in assay [4], 100% (active). The inhibition is 20% in assay [2] and -6% in assay [3]. The outcome in assay [5], in assay [6], in assay [7] and in assay [8] was inactive.

Regarding `CS(=O)(=O)c1cccc(-c2ccc3oc(C(N)=O)c(NC(=O)c4cccs4)c3c2)c1`, the values for the growth inhibition in assay [1] and in assay [4] were 77% (active) and 86% (active), respectively. For the same compound, the values for the inhibition in assay [2] and in assay [3] were 11% and -8%, respectively. Further, the outcome in assay [5], in assay [6], in assay [7] and in assay [8] was inactive.

As to `CCN1CCc2nc3ccccc3c(C(=O)Nc3ccc(C#N)cc3)c2C1`, the results for the growth inhibition in assay [1] and in assay [4] were 72% (active) and 99% (active), respectively. Besides, the inhibition in assay [2] was 24%; in assay [3] it was -1%. For the same compound, the result in assay [5], in assay [6], in assay [7] and in assay [8] was inactive.

As to `CC(=O)Nc1nc(C(=O)Nc2ccc(-c3cccc(-c4nc5ccc(C(F)(F)F)cc5[nH]4)c3)cc2)cs1`, the growth inhibition in assay [1] was 97% (active); in assay [4] it was 101% (active). The inhibition in assay [2] was 79% (active); in assay [3], -2%. In addition, the result in assay [5], in assay [6], in assay [7] and in assay [8] was inactive.

In the case of `N#Cc1ccc(NC(=NCCc2c[nH]c3ccccc23)Nc2ccc(-c3ccccc3)cc2)c(O)c1`, the results for the growth inhibition in assay [1] and in assay [4] were 75% (active) and 96% (active), respectively. The inhibition in assay [2] and in assay [3] was 6% each time. Besides, the result in assay [5], in assay [6], in assay [7] and in assay [8] was inactive.

Consider `COc1ccc(NC(=O)/C=C/c2ccccc2Cl)cc1OCCN1CCC(NC2CC2)CC1`, for which the growth inhibition was 66% (active) in assay [1] and 101% (active) in assay [4]. Moreover, the inhibition in assay [2] was 23%; in assay [3], 3%. Also, the outcome in assay [5], in assay [6], in assay [7] and in assay [8] was inactive.

These data come from PubChem BioAssay.
